EP2 modulator – modulates human prostaglandin E2 receptor EP2 signaling; P43116; EP2-expressing cells, cAMP HTRF FRET, PGE2 co-stimulation; induction, % at 25 µM; 260,000 tested, 0.83% active;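 active = compounds whose cAMP rise, as percent of the full-agonist control response, exceeds 60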;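 also: rat C6 glioma line stably carrying human EP2 under a CMV promoter; the protocol text gives 20 µM as final concentration; 100% = response of wells given 1 µM PGE2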
S1P3 antagonist – S1P3 (human) receptor antagonism; Q99500; CHO S1P3 NFAT-BLA reporter, FRET fluorescence, antagonist mode; inhibition, % at 4.98 µM; 170,000 tested, 0.27% active; AID 485;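 active = inhibition above the plate cutoff, the mean inhibition of test wells on that plate plus 3 SD, cut at about 28% in these data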;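 also: cells challenged with S1P at its EC80 of 0.8 µM; blue over green emission ratio from cleaved BLA substrate after 4 h stimulation; 0% = S1P-stimulated wells and 100% = unstimulated DMSO-only wells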
Insulin prom inh – TRM-6 insulin promoter activity inhibition; 130,000 tested, 0.9% active; inhibition, % at 2 µM; AID 1273; TRM-6 cells (human fetal islet line), insulin promoter-eGFP reporter, imaging; reporter expression induced with tamoxifen;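 active = inhibition above the mean plus 3 SD, with well images judged a real hit on visual review, cut at about 60% in these data, passing the limit was not always enough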
PGE2 EP2 inh – EP2 receptor (human) inhibition. 260,000 tested, 0.52% active. C6 glioma cells expressing human EP2, cAMP TR-FRET; cells stimulated with saturating PGE2. P43116. AID 1422. inhibition, % at 25 µM;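 active = percent inhibition above 40 after rounding to a whole number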;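 also: rat C6 glioma host cells with rolipram phosphodiesterase inhibitor present; the protocol text gives 20 µM as final concentration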
S1P4 antagonist – antagonists of human S1P4 receptor; 220,000 tested, 0.26% active; inhibition, % at 4.98 µM; S1P4-expressing cells, antagonist mode, reporter read-out; O95977; in the data active = inhibition above about 29%;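 also: 0% = wells stimulated with agonist and 100% = vehicle wells without agonist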
Target sequence (O95977 whole entry, looked up): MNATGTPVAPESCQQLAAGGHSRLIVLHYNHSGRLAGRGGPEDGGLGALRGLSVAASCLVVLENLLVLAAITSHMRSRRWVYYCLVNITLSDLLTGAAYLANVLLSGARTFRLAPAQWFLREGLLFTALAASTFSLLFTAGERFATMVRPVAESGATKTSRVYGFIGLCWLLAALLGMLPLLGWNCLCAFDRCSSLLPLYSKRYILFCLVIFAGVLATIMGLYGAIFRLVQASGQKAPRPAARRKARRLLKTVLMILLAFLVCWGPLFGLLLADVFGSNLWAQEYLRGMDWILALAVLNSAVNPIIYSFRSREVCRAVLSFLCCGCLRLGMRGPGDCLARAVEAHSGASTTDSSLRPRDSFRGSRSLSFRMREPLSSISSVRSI
S1P4 agonist – human S1P4 receptor agonism | O95977 | S1P4-expressing cell line, agonist reporter assay | activation, % at 4.98 µM | 220,000 tested, 0.35% active; in the data active = activation above about 11%;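 also: 0% = DMSO vehicle and 100% = reference agonist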
EP2 confirm – human EP2 receptor cAMP induction, negative in counter-screens | C6 glioma EP2 cells, cAMP HTRF induction; plus low (about EC15) PGE2 agonist | 1,300 tested, 47% active | calls only at 20 µM (by protocol) | shares compounds with EP2 modulator;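 active = cAMP induction above 50% in the main assay while under 30% in all four parallel counter assays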;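 also: rat C6 glioma cells stably expressing human EP2 receptor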
An asterisk follows results filed as active; i = inactive; nt = no result shown; + = active, no number. The list is not random: actives were taken first. Their share in the collection is about 2.4%.

SMILES	EP2 modulator	S1P3 antagonist	Insulin prom inh	PGE2 EP2 inh	S1P4 antagonist	S1P4 agonist	EP2 confirm
COc1ccccc1C(CC(=O)c1ccccc1)CC(=O)c1ccccc1	67.1*	-18.2	12.8	5.0	1.4	-0.1	+
CN(C)CCCN(Cc1ccc2ncccc2c1)Cc1ccco1	19.3	nt	nt	4.4	nt	nt	nt
O=C(c1ccc(Cl)cc1)c1oc2ccccc2c1CS(=O)c1ccc(Cl)cc1 (stereo unspecified)	72.6*	nt	nt	8.6	-3.0	-2.2	+
CC(C)(C)NC(=O)CSc1nnnn1C1CCCCC1	-10.0	nt	nt	4.3	nt	nt	nt
COCCOC(=O)c1c(C)oc2ccc(OCc3ccccc3)cc12	65.2*	-1.2	14.3	8.5	7.5	-0.3	i
CC1=CC(C)(C)N(S(=O)(=O)c2ccc(F)cc2)c2ccc(C)cc21	72.4*	nt	-6.9	15.9	4.1	1.8	+
CCOC(=O)C(C)Sc1ncc(OC)c(Sc2ccc(Cl)cc2)n1 (stereo unspecified)	67.7*	nt	nt	2.3	-2.3	1.1	+
CC1CCN(c2nc3c(c(=O)[nH]c(=O)n3C)n2CC(C)CSc2nnnn2-c2ccccc2)CC1 (stereo unspecified)	68.0*	10.0	25.0	9.9	-13.3	1.2	i
OCCCNc1nc(-c2ccc(Cl)cc2)nnc1-c1ccc(Br)cc1	77.1*	-11.0	-15.4	12.6	10.5	-0.5	+
Cc1onc(C(=O)NC2(c3ccccc3)CCCC2)c1Cn1cccn1	7.5	nt	nt	4.7	nt	nt	nt
COc1ccc2c(c1)c(=O)c(Br)c(C)n2Cc1ccccc1	68.2*	-18.1	nt	-0.8	4.6	0.8	+
CC1(C)C2CCC(C2)C1(C)NC(=O)Cn1nc(-c2cccs2)cc(N)c1=O (stereo unspecified)	-17.8	nt	nt	7.3	nt	nt	nt
COc1cc(OC)cc(C(=O)N(CCc2ccccc2C)Cc2cc3ccc(C)c(C)c3[nH]c2=O)c1	3.7	nt	nt	8.3	nt	nt	nt
CCOc1ccc(C(C)=O)cc1CC(C(N)=O)C(N)=O	68.8*	nt	-34.8	nt	-0.6	-1.9	i
O=C(O)C1CC=CCC1C(=O)NNc1ccccc1 (stereo unspecified)	19.8	1.9	nt	6.6	-8.8	0.8	nt
Cc1noc(C)c1CCNS(=O)(=O)c1ccc2c(c1)oc(=O)n2C(C)C	-65.5	nt	nt	9.8	nt	nt	nt
CC(C)CCn1c(Oc2ccc(Cl)cc2)nc2c1c(=O)n(C)c(=O)n2C	72.9*	nt	-35.7	-0.8	-2.3	0.9	+
CCCc1cc(C(=O)OC)c(NC(=O)c2cc(C)on2)s1	58.0	nt	6.2	6.3	-16.9	-2.1	+
CC[C@@H](Cn1nnc2ccccc2c1=O)NC(=O)c1cccs1	11.9	nt	nt	8.4	nt	nt	nt
COc1ccc(-n2c(CNc3cccc(Cl)c3)nnc2SCC(=O)O)cc1	-4.2	nt	nt	4.5	nt	nt	nt
CCN(CC)c1nc(C#N)nc(N(CC)CC)n1	65.1*	-1.2	7.4	nt	-7.6	-0.4	i
CCn1c(=NC(=O)c2ccc(S(=O)(=O)N(C)C)cc2)sc2cccc(OC)c21	75.8*	-14.6	nt	11.8	-5.8	1.1	i
C[C@H](CN(C)C)C(=O)c1ccccc1C(=O)O	50.8	nt	nt	8.4	nt	nt	i
C=CCn1c(SCC(=O)Nc2ccc(OCC)cc2)nnc1-c1ccncc1	-29.3	nt	nt	4.1	nt	nt	nt
Cc1ccc(N(C(=O)c2cnccn2)C(C(=O)NC2CCCCC2)c2sccc2C)cc1 (stereo unspecified)	10.0	nt	nt	12.1	nt	nt	nt
SMILES	EP2 modulator	S1P3 antagonist	Insulin prom inh	PGE2 EP2 inh	S1P4 antagonist	S1P4 agonist	EP2 confirm
COc1ccc(Nc2nc(-c3cc4cccc(OC)c4oc3=O)cs2)cc1	70.5*	-19.2	0.0	6.0	-18.9	0.9	+
O=[N+]([O-])c1c(Nc2ccccc2)ccc2nonc12	1.8	nt	58.3	2.1	-14.7	-2.5	nt
COC(=O)C1CCN(CC(=O)Nc2ccccc2Sc2ccccc2)CC1	58.9	-0.2	nt	5.9	-5.1	1.4	nt
COC(=O)c1sccc1NC(=O)c1cc2c(s1)CCCC2	54.1	15.9	56.2	nt	0.5	2.8	i
O=C1c2ccccc2C(=O)c2c1cccc2-n1nnc2ccccc21	18.6	-8.1	nt	1.6	-25.1	-0.1	nt
Cc1ccc(S(=O)(=O)n2c3ccc(Cl)cc3c3nc(C)sc32)cc1	89.9*	-3.1	80.0*	3.5	-2.1	-0.4	+
Cc1c(Cl)cccc1NC(=O)CSc1nnc(-c2ccncc2)n1CC1CCCO1 (stereo unspecified)	-8.0	nt	nt	14.6	nt	nt	nt
Cc1ccnn1CCC(=O)N1CCCC(n2nc(-c3cccs3)ccc2=O)C1 (stereo unspecified)	-37.0	nt	nt	nt	nt	nt	nt
C=CCOc1ccc(C(=O)N2CCC(C(=O)c3nc4ccccc4s3)CC2)cc1	-78.4	nt	nt	nt	nt	nt	nt
COc1ccc(-n2c(COc3ccc(Cl)cc3)nnc2SCc2ccc(C#N)cc2)cc1	53.0	nt	-5.7	5.3	-2.7	-0.6	i
COc1ccc(N2CCN(c3nc4c(c(=O)n(C)c(=O)n4C)n3Cc3ccccc3)CC2)cc1	69.1*	-17.7	-12.9	-0.6	-2.0	-0.6	i
CCc1ccc(S(=O)(=O)Nc2ccc3oc(COC)c(C(=O)OC)c3c2)cc1	-27.0	nt	nt	8.1	nt	nt	nt
CC(=O)Nc1ccccc1O	18.0	0.5	-31.8	12.5	-9.8	1.1	nt
COc1ccc2c(c1)c(CC(=O)O)c(C)n2Cc1ccc(F)cc1	17.1	nt	nt	7.7	nt	nt	nt
C=CCc1cc(C=O)cc(OC)c1OCc1ccc(Cl)cc1	83.1*	nt	-8.6	1.6	-4.1	1.6	+
Cc1ccc2nc(-c3ccc4c(c3)OCCO4)cn2c1	-38.7	-6.2	nt	1.1	16.4	-0.3	nt
CCN(c1ccccc1)c1nc(C#N)nc(N(CC)c2ccccc2)n1	41.7	-3.9	nt	3.7	-10.6	-0.5	nt
Cc1nc2ccccn2c1C(=O)CSc1ccccc1Cl	30.9	nt	-13.5	21.1	8.7	-1.2	nt
COC(=O)CSc1nc(-c2ccccc2)nc2ccccc12	67.8*	-21.5	5.3	3.4	-0.7	0.4	+
CCc1nc(N2CCOCC2)ncc1C(=O)NC1(c2ccccc2)CCCC1	-35.4	nt	nt	8.1	nt	nt	nt
COc1ccc2cc(C#N)c(SCC(=O)NC(C)(C)C)nc2c1	40.3	nt	nt	13.6	nt	nt	nt
CCCNC(=O)NCCC12CC3CC(CC(C3)C1)C2	-25.3	-0.7	47.1	-0.8	11.6	-2.3	nt
O=C(O)CSc1cc(-c2ccccc2)nc2ccccc12	66.9*	nt	nt	11.8	nt	nt	i
Cc1cc(/C(O)=C2/C(=O)C(=O)N(CCCN3CCOCC3)C2c2cccnc2)ccc1OC(C)C (stereo unspecified)	52.4	nt	nt	15.2	nt	nt	nt
COc1ccc(OCC(=O)NC(=S)Nc2ccc3c4c(cccc24)CC3)cc1	68.2*	-8.1	21.4	18.3	5.0	-0.2	i

Screening data as filed in PubChem.
